This note sets out measurements from PubChem BioAssay (NCATS).

“And” between values parts separate entries of the source, which are not always exact repeats. Equal values may be shown once. Records with an inconclusive call do not appear. Where a structure was tested more than once in an assay, its records may differ in their call. The source made the active and inactive calls. Calls follow the shape of the dose curve; as a rule, active = well fitted curve in the direction sought with a large enough effect; inconclusive = small, poorly fitted or top-dose-only effect, or another doubt; inactive = no such curve, though single readings can be large; an effect the other way counts as inactive or inconclusive.

Test [1] concerns the target Cytochrome P450 3A7 (Homo sapiens) (UniProt P24462). The test is described as follows: Cytochrome P450 family 3 subfamily A member 7 (CYP3A7) small molecule antagonists: luciferase biochemical qHTS assay (AID 1963596). Also: % is scaled to controls: 0 for no effect and ±100 for the full control effect; nearly all actives have a fitted effect of over 40% in size. The note with it: P450-Glo CYP3A7 enzyme luminescence, 1 h; series mostly up to 57.4 µM. In short, it runs like this: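 P450-Glo luminescent assay: CYP3A7 enzyme converts a proluciferin substrate to luciferin, detected by luciferase reagent; light proportional to activity. Compounds in DMSO preincubated 10 min with enzyme-substrate mix at room temperature, then NADPH regeneration added for 1 h.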
On the technique in general: Quantitative high-throughput screening tests each substance at several concentrations.

Test [2] is described as follows: Viability qHTS for spleen associated tyrosine kinase inhibitor (SYKi) naive MV4-11 cells (AID 1963823). Also: nearly all actives have a fitted effect of over 40% in size. Also: potency is read from the fitted curve at half-maximal effect. The note with it: MV4-11 AML viability, CellTiter-Glo luminescence, 72 h; series mostly up to 45 µM. In a few lines:
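Seeding of 500 SYKi-naive MV4-11 cells per well onto pre-dispensed compounds preceded a 72 hr incubation at 37 C. Luminescent CellTiter-Glo signal, read after 10 min at room temperature, reflected viable cells.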

Test [3] in a line: Viability qHTS for spleen associated tyrosine kinase inhibitor (SYKi) drug resistant MV4-11 cells (AID 1963824). Also: nearly all actives have a fitted effect of over 35% in size. Also: potency is read from the fitted curve at half-maximal effect. The note with it: SYKi-resistant MV4-11 viability, CellTiter-Glo, 72 h; series mostly up to 45 µM. In a few lines:
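SYK-inhibitor-resistant MV4-11 AML cells were seeded at 500 per well onto compound and cultured 72 hours (37 °C, 5% CO2). CellTiter-Glo was then added, and after 10 min at room temperature, luminescence gave viability.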

The nature of test [4]: Quantitative highthroughput screen to assess conditional lethalithy of NOMO1 cells grown in RPMI1640 with untreated serum (RPMI+s) (AID 1963876). Also: nearly all actives have a fitted effect of over 35% in size. Also: potency is read from the fitted curve at half-maximal effect.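 As to Viability: 100% = DMSO wells and 0% = empty wells without cells.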 The note with it: NOMO1 AML cells in RPMI+serum, CellTiter-Glo viability, 48 h; series mostly up to 45.8 µM. In a few lines:
(§1)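 Each medium arm—HPLM with 10% dialyzed FBS, or RPMI1640 with 5 mM glucose and 10% untreated or dialyzed FBS—was screened against an 11-point, 3-fold compound titration for 48 h at 37 °C, with CellTiter-Glo luminescence as endpoint.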

The nature of test [5]: Quantitative highthroughput screen to assess conditional lethalithy of NOMO1 cells grown in RPMI1640 with dialyzed fetal bovine serum (RPMI+ds) (AID 1963877). Also: nearly all actives have a fitted effect of over 30% in size. Also: potency is read from the fitted curve at half-maximal effect.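 As to Viability: 100% = DMSO control wells and 0% = empty wells.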 The conditions noted are these: NOMO1 in RPMI+dialyzed FBS viability, ATP luminescence, 48 h; series mostly up to 45.8 µM. In a few lines:
as §1

Test [6] in a line: Quantitative highthroughput screen to assess conditional lethalithy of NOMO1 cells grown in Human Plasma-Like Medium with dialyzed fetal bovine serum (HPLM+ds) (AID 1963878). Also: nearly all actives have a fitted effect of over 35% in size. Also: potency is read from the fitted curve at half-maximal effect.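 As to Viability: 100% = DMSO wells and 0% = empty wells on each plate.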 The note with it: NOMO1 AML cells in HPLM+ds, CellTiter-Glo viability, 48 h; series mostly up to 45.8 µM. In short, it runs like this: as §1
The nature of test [7]: Quantitative highthroughput screen to assess conditional lethalithy of P12 Ichikawa cells grown in Human Plasma-Like Medium with dialyzed fetal bovine serum (HPLM+ds) (AID 1963879). Also: nearly all actives have a fitted effect of over 35% in size. Also: potency is read from the fitted curve at half-maximal effect. The note with it: ATP luminescence, 48 h; Potency: viability; series mostly up to 45.8 µM. In a few lines: as §1
The nature of test [8]: Quantitative highthroughput screen to assess conditional lethalithy of P12 Ichikawa cells grown in RPMI1640 with untreated serum (RPMI+s) (AID 1963881). Also: nearly all actives have a fitted effect of over 35% in size. Also: potency is read from the fitted curve at half-maximal effect.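 As to Viability: 100% = DMSO wells and 0% = empty wells without cells.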 The conditions noted are these: ATP luminescence, 48 h; Potency: viability; series mostly up to 45.8 µM. In a few lines:
as §1

Test [9] can be described thus: Quantitative highthroughput screen to assess conditional lethalithy of SEM cells grown in Human Plasma-Like Medium with dialyzed fetal bovine serum (HPLM+ds) (AID 1963882). Also: nearly all actives have a fitted effect of over 35% in size. Also: potency is read from the fitted curve at half-maximal effect. The note with it: SEM B-ALL cells in HPLM+ds, CellTiter-Glo viability, 48 h; series mostly up to 45.8 µM. In short, it runs like this:
as §1
For orientation: ATP-based viability assays read luminescence as a measure of living cells.

A short description of test [10]: Quantitative highthroughput screen to assess conditional lethalithy of SEM cells grown in RPMI1640 with dialyzed fetal bovine serum (RPMI+ds) (AID 1963884). Also: nearly all actives have a fitted effect of over 35% in size. Also: potency is read from the fitted curve at half-maximal effect.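 As to Viability: 100% = DMSO control wells and 0% = empty wells without cells.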 The conditions noted are these: SEM B-ALL cells, RPMI+dialyzed FBS, CellTiter-Glo viability, 48 h; series mostly up to 45.8 µM. In a few lines:
as §1

A short description of test [11]: Cellular viability qHTS for adrenocortical cancer (ACC) cell line SW-13 (AID 1963989).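 Also: cells grown in serum-free medium with ITS supplement; % is scaled to controls: 0 for no effect and ±100 for the full control effect; nearly all actives have a fitted effect of over 65% in size.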 The note with it: SW-13 ACC cells viability, CellTiter-Glo, 48 h; activity (max response): stronger effect = lower value. In short, it runs like this:
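IC50 and maximal-response values come from four-parameter logistic fits of titration data. SW-13 cells in serum-free medium received compounds (up to 46 uM final) for 48 h before CellTiter-Glo luminescence.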

Test [12] is described as follows: Cellular viability qHTS for adrenocortical cancer (ACC) cell line NCI-H295R (AID 1963990).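 Also: 0% = DMSO only wells and -100% = full killing with cytotoxic reference compound; nearly all actives have a fitted effect of over 60% in size.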 The conditions noted are these: CellTiter-Glo ATP luminescence, 48 h; series mostly up to 46.1 µM. In short, it runs like this:
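Adrenocortical carcinoma cells, suspended at 300 000 cells/mL in serum-free DMEM plus ITS, rested overnight before pin transfer of compound. After two days' incubation, ATP-dependent luminescence was recorded and curve-fitted.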

Test [13] is described as follows: Quantitative highthroughput screen to assess conditional lethalithy of P12 Ichikawa cells grown in RPMI1640 with dialyzed fetal bovine serum (RPMI+ds) (AID 1963880). Also: nearly all actives have a fitted effect of over 35% in size. Also: potency is read from the fitted curve at half-maximal effect.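 As to Viability: 100% = DMSO wells and 0% = empty wells on each plate.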 The conditions noted are these: ATP luminescence, 48 h; Potency: P12-Ichikawa viability; series mostly up to 45.8 µM. In a few lines: as §1
Test [14] in a line: Quantitative highthroughput screen to assess conditional lethalithy of SEM cells grown in RPMI1640 with unreated serum (RPMI+s) (AID 1963883). Also: nearly all actives have a fitted effect of over 35% in size. Also: potency is read from the fitted curve at half-maximal effect.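 As to Viability: 100% = DMSO wells and 0% = empty wells without cells.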 The conditions noted are these: SEM B-ALL cells, CellTiter-Glo viability, 48 h; series mostly up to 45.8 µM. In a few lines:
as §1

Cytochrome P450 3A7 (Homo sapiens), sequence (P24462 whole entry, looked up): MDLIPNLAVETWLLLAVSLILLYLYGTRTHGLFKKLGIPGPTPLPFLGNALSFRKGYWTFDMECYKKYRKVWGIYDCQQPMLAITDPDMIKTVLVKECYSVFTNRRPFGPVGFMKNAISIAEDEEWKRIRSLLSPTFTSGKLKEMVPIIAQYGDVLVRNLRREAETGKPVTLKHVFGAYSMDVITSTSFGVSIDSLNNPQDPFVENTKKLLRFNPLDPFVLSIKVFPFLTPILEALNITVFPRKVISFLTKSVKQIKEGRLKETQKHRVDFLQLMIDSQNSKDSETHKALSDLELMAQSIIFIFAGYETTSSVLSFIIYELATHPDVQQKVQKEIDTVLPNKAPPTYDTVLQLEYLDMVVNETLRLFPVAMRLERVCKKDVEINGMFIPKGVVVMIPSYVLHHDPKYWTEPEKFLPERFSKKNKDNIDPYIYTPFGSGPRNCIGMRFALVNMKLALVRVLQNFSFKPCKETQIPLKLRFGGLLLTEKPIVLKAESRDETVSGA

On to `COc1c(N2CCNC(C)C2)c(F)cc2c(=O)c(C(=O)O)cn(C3CC3)c12` (stereo unspecified), for which the Potency entry in test [1], in [4], in test [5], in test [6], in [7] and in test [8] was “inactive” each time. For the same compound, in test [12], the Potency result was “inactive”. Further, the Potency in [2] was 18.6 µM (active); in test [3], 14.8 µM (active); in test [9], 0.743 µM (active); in test [10], 0.662 µM (active). The activity (max response) in [11] was -4.21% (inactive) and 1.72% (inactive).

As for `Nc1nc(N)nc(-c2cc(Cl)ccc2Cl)n1`, the Potency result in test [1], in test [2], in [3], in test [4], in test [5] and in test [6] was “inactive” each time. The Potency entry in test [7], in test [13], in test [8], in test [10] and in test [12] was “inactive” throughout. For the same compound, the activity (max response) in test [11] was 2.1% (inactive) and -6.28% (inactive).

For `COc1ncnc(NS(=O)(=O)c2ccc(N)cc2)c1OC`, the Potency result in [1], in [2], in test [3] and in test [12] was “inactive” each time. For the same compound, the Potency in test [4] is 4.69 µM (active); in [5], 7.43 µM (active); in [6], 2.35 µM (active); in [7], 1.18 µM (active); in [13], 1.18 µM (active); in test [8], 1.66 µM (active). Moreover, the Potency in test [9] is 1.87 µM (active); in test [14], 0.935 µM (active).

Take `OC[C@H]1O[C@@H](OCCc2ccc(O)cc2)[C@H](O)[C@@H](O)[C@H]1O`: the Potency result in [1], in test [2], in [3], in test [4], in test [5] and in [6] was “inactive” in each case. Further, the Potency result in [7], in test [13], in test [8] and in test [10] was “inactive” each time. Besides, the activity (max response) in test [11] was -16.3% (inactive).

Regarding `C[N+](C)(C)CC(=O)O`, the Potency entry in [1], in test [2], in [3], in [4], in test [5] and in test [6] was “inactive” in each case. The Potency entry in test [7], in [13], in test [8], in test [14], in [10] and in test [12] was “inactive” in each case. Moreover, in test [11], the activity (max response) was -6.24% (inactive) and 7.87% (inactive).

For `O=C(O)CSCC(=O)NC1CCSC1=O` (stereo unspecified), the Potency entry in [1], in test [2], in test [3], in [4], in [5] and in test [6] was “inactive” each time. For the same compound, the Potency result in [7], in [13], in test [8], in test [9], in [14] and in test [10] was “inactive” throughout. In addition, in [12], the Potency result is “inactive”. In addition, the activity (max response) in [11] is 1.69% (inactive) and -8.03% (inactive).

On to `N#Cc1ccc(C(c2ccc(C#N)cc2)n2cncn2)cc1`, for which the Potency result in test [1], in test [2], in [3], in test [4], in test [5] and in test [6] was “inactive” in each case. Moreover, the Potency entry in [7], in [13], in test [8], in test [9], in [10] and in test [12] was “inactive” throughout. Further, in test [11], the activity (max response) was 2.79% (inactive).

Regarding `CC[C@H](NC(C)C)[C@H](O)c1ccc(O)c2[nH]c(=O)ccc12`, the Potency result in [1], in test [3], in test [4], in test [5], in test [6] and in test [7] was “inactive” throughout. Moreover, the Potency entry in test [13], in test [8], in test [9], in test [14], in [10] and in [12] was “inactive” in each case. In addition, the Potency entry in test [2] is “inactive and 525 nM (active)”. Besides, the activity (max response) in [11] is 3.1% (inactive) and 13.3% (inactive).

On to `CCOC(=O)C(C)(C)Oc1ccc(Cl)cc1`, for which the Potency entry in [1], in [2], in test [3], in [4], in [5] and in [6] was “inactive” each time. Besides, the Potency result in test [7], in test [13], in [8], in test [14], in [10] and in test [12] was “inactive” throughout. For the same compound, the activity (max response) in [11] was 0.705% (inactive) and -17.8% (inactive).

Turning to `CN(C)CCc1c[nH]c2ccc(C[C@H]3COC(=O)N3)cc12`, the Potency entry in test [1], in test [2], in [3] and in test [12] was “inactive” throughout. Besides, the Potency in test [4] was 16.6 µM (active); in [5], 20.9 µM (active); in test [6] it was 13.2 µM (active); in [7], 7.43 µM (active); in [8], 10.5 µM (active); in test [9], 9.35 µM (active). The Potency in test [14] was 4.69 µM (active); in test [10], 9.35 µM (active).

On to `C1COC(NC(C2CC2)C2CC2)=N1`, for which the Potency entry in [1], in [2], in test [3], in [4], in [5] and in test [6] was “inactive” throughout. In addition, the Potency entry in [7], in test [8] and in test [12] was “inactive” each time. Further, in test [11], the activity (max response) was 14.7% (inactive) and 0.392% (inactive).

With `COc1nc(N)nc2c1ncn2[C@@H]1O[C@H](CO)[C@@H](O)[C@@H]1O`, the Potency entry in test [1], in [2], in test [3], in [4], in test [6] and in test [7] was “inactive” in each case. Further, the Potency entry in [13], in [14], in test [10] and in test [12] was “inactive” throughout. In addition, in test [11], the activity (max response) was -9.37% (inactive).

For `Nc1cc(C(Cl)=C(Cl)Cl)c(S(N)(=O)=O)cc1S(N)(=O)=O`, the Potency result in [1], in test [2], in test [3] and in [12] was “inactive” in each case. The Potency in test [4] was 7.43 µM (active); in [6] it was 1.87 µM (active); in [7], 1.18 µM (active); in [13], 5.26 µM (active); in [8] it was 7.43 µM (active); in test [9], 7.43 µM (active). Besides, the figures for the Potency in [14] and in test [10] were 2.96 µM (active) and 4.18 µM (active), respectively. Besides, in test [11], the activity (max response) was -17% (inactive) and 6.7% (inactive).

On to `CNNCc1ccc(C(=O)NC(C)C)cc1`, for which the Potency result in [1], in [2], in test [3], in [4], in test [5] and in test [7] was “inactive” in each case. Also, in test [12], the Potency result was “inactive”. Further, the activity (max response) in test [11] is 0.571% (inactive) and -4.58% (inactive).

Turning to `Cc1nnc(NS(=O)(=O)c2ccc(N)cc2)s1`, the Potency entry in test [1], in [2], in [3], in [9], in test [10] and in test [12] was “inactive” throughout. Also, the Potency in [4] is 9.35 µM (active); in test [5] it was 5.26 µM (active); in test [7], 7.43 µM (active); in [13] it was 13.2 µM (active); in test [8] it was 8.33 µM (active); in test [14], 9.35 µM (active). In test [11], the activity (max response) was -2.08% (inactive) and -2.89% (inactive).
